From PubChem BioAssay (EPA / NIEHS) come the findings set out here.

Values joined by “and” are separate entries in the source; they are usually repeats but may differ in a detail not shown here. Identical values can stand only once. Inconclusive results are not listed. The source holds several records for some structures; these can differ, active in one and inactive in another. Active and inactive are the calls of the source. The calls were made as follows, unless noted: active = hit-call score of the fitted dose curve at least 0.9, where 1 is the maximum; inactive = score below 0.9.

Broadly, the AC50 is the concentration at which the activity in the assay is half-maximal.

The target of assay [1] is Nuclear respiratory factor 1 (Homo sapiens) (UniProt Q16656). As to the kind of experiment: ATG_NRF1_CIS: Attagene CIS-FACTORIAL HepG2 Assay for human Nuclear Respiratory Factor 1 (NRF1) Orphan Gene (AID 2282987). The following applies: HepG2 NRF1 cis-element reporter, Attagene multiplex; actives raise or lower the signal. In short, it runs like this: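 Endogenous factor activity was captured via cis-element-driven reporter transcripts in HepG2 cells. Following 24 h chemical treatment, transcripts were quantified by RT-PCR and capillary electrophoresis.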

The nature of assay [2]: ATG_NFI_CIS: Attagene CIS-FACTORIAL HepG2 Assay for human Nuclear Factor I (NFI) (AID 2282989). Particulars: HepG2 cis-regulatory reporter, NFI response element transcription; actives raise or lower the signal. The method, boiled down: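 HepG2, transient MRTU, 24 h exposure; RNA→cDNA→PCR→FAM label→HpaI→CE fluorescence. Bidirectional fit, DMSO = baseline.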
Assay [3] concerns the target Myc proto-oncogene protein (Homo sapiens) (UniProt P01106). As to the kind of experiment: ATG_Myc_CIS: Attagene CIS-FACTORIAL HepG2 Assay for human Myelocytomatosis (Myc) Proto-Oncogene Transcription Factor (AID 2282990). Particulars: HepG2, Attagene cis-reporter transcription factor activity; actives raise or lower the signal. In short, it runs like this:
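HepG2, transient MRTU transfection (cis promoters, endogenous TFs); 24 h dosing; TriZol RNA → oligo(dT) RT → PCR → 6-FAM primer extension → HpaI cut → CE. Bidirectional fit vs DMSO.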

A short description of assay [4]: ATG_NF_kB_CIS: Attagene CIS-FACTORIAL HepG2 Assay for human Nuclear Factor Kappa B (NF-kB) (AID 2282991). The following applies: HepG2 Attagene cis-factorial NF-kB reporter mRNA; actives raise or lower the signal. In short, it runs like this:
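After 24 h compound incubation, transfected HepG2 cells yield total RNA; reporter cDNA is PCR-amplified, end-labelled with 6-FAM, HpaI-digested and analysed on a genetic analyser. Endogenous factor activity, DMSO-referenced bidirectional fit.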

A short description of assay [5]: ATG_NRF2_ARE_CIS: Attagene CIS-FACTORIAL HepG2 Assay for human Nuclear Factor Erythroid 2 Related Factor 2 (NFR2) response to Antioxidant Response Elements (ARE) (AID 2282992).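 As to AC50: reporter mRNA level measured by RT-PCR and capillary electrophoresis fluorescence.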 Particulars: HepG2 Attagene ARE/NRF2 reporter, transcription factor activity; actives raise or lower the signal. The method, boiled down: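 Cis-factorial assay: transfected HepG2 reporter library, 24 h dosing, mRNA readout via RT-PCR/CE; DMSO-referenced bidirectional analysis.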

Assay [6] in a line: ATG_Oct_MLP_CIS: Attagene CIS-FACTORIAL HepG2 Assay for human Octamer-Binding Transcription Factor (Oct) (AID 2282993). Particulars: HepG2 Attagene cis-factorial Oct reporter, mRNA; actives raise or lower the signal. In short, it runs like this: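 Multiplexed cis-reporter assay in human liver HepG2 cells, 24 h incubation. Reporter RNA amplified and labelled, then resolved by capillary electrophoresis; DMSO serves as negative control and baseline.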

The target of assay [7] is Cellular tumor antigen p53 (Homo sapiens) (UniProt P04637). Kind of assay: ATG_p53_CIS: Attagene CIS-FACTORIAL HepG2 Assay for human p53 Transcription Factor (AID 2282994). Particulars: HepG2 p53 cis-element reporter, Attagene mRNA; actives raise or lower the signal. In short, it runs like this:
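Using HepG2 hepatoma cells carrying cis-acting multiplexed reporters, mRNA induction is detected after a 24 h exposure. Gain- and loss-of-signal responses are fitted relative to DMSO-treated cells.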

The nature of assay [8]: BSK_3C_TissueFactor: BioMAP Diversity Plus: 3C Assay for Tissue Factor Biomarker Activity (AID 2282997). Particulars: BioMAP 3C HUVEC, tissue factor biomarker readout; actives raise or lower the signal. The method, boiled down:
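Human vascular primary cells (umbilical vein endothelium) received test chemical; Tissue Factor was determined by ELISA at 24 h, and both gain and loss of signal versus DMSO were fitted.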

The nature of assay [9]: BSK_3C_uPAR: BioMAP Diversity Plus: 3C Assay for Urokinase-type plasminogen activator receptor (uPAR) Biomarker Activity (AID 2282998). Particulars: BioMAP 3C HUVEC, uPAR biomarker ELISA; actives raise or lower the signal. The method, boiled down: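 Dose primary human umbilical vein endothelial cells, incubate 24 h, measure cell-surface uPAR by ELISA, then fit the signal in both directions against the DMSO negative control.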
(In an ELISA, binding on a coated surface is turned into a signal by an enzyme label.)

The nature of assay [10]: BSK_3C_VCAM1: BioMAP Diversity Plus: 3C Assay for Vascular cell adhesion molecule 1 (VCAM1) Biomarker Activity (AID 2282999). Particulars: BioMAP 3C HUVEC, VCAM1 ELISA, cytokine-stimulated; actives raise or lower the signal. The method, boiled down: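 Endothelial cells from human umbilical vein are treated with test chemical. At 24 h, VCAM-1 is measured by ELISA, and responses in either direction are fitted relative to DMSO.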

Assay [11] can be described thus: BSK_4H_Eotaxin3: BioMAP Diversity Plus: 4H Assay for Eotaxin 3 Biomarker Activity (AID 2283000). Particulars: primary human endothelial cells (HUVEC); actives raise or lower the signal. The method, boiled down: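 Readout is Eotaxin-3 (CCL26) level by ELISA in primary human umbilical vein endothelial cells harvested 24 h after chemical exposure; activity fitted in both directions against DMSO control.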

The target of assay [12] is human Peroxisome Proliferator-activated Receptor alpha (PPARa), PPARA (gene 5465) (UniProt Q07869). As to the kind of experiment: ATG_PPARa_TRANS: Attagene TRANS-FACTORIAL HepG2 Assay for human Peroxisome Proliferator-activated Receptor alpha (PPARa) (AID 2283001; active = hit-call score of the fitted dose curve at least 0.9, where 1 is the maximum). The method, boiled down:
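Reporter transcripts from GAL4-UAS units in transfected HepG2 were quantified 24 h after dosing. Detection used reverse transcription, PCR, fluorescent primer extension and capillary electrophoresis, with DMSO as baseline.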

Assay [13] has as its target human Peroxisome Proliferator-activated Receptor delta (PPARd), PPARD (gene 5467) (UniProt Q03181). As to the kind of experiment: ATG_PPARd_TRANS: Attagene TRANS-FACTORIAL HepG2 Assay for human Peroxisome Proliferator-activated Receptor delta (PPARd) (AID 2283002; active = hit-call score of the fitted dose curve at least 0.9, where 1 is the maximum). The method, boiled down: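 Transient HepG2 transfection (multiple GAL4-UAS RTUs, chimeric receptor-Gal4); 24 h dosing; total RNA → oligo(dT) RT → PCR → 6-FAM primer extension → HpaI cut → CE. Positive direction vs DMSO.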

The nature of assay [14]: BSK_3C_Proliferation: Cell Proliferation Assessment in the BioMAP Diversity Plus: 3C Assay (AID 2283006).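 As to AC50: potency may reflect either rise or fall in cell number versus DMSO.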 The following applies: primary human endothelial cells (HUVEC). In short, it runs like this:
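Proliferation of human vascular endothelial primary cells after 48 h dosing, quantified as SRB-stained protein at 560 nm relative to DMSO.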

Assay [15] deals with Nuclear receptor subfamily 1 group I member 2 (Homo sapiens) (UniProt O75469). Kind of assay: ATG_PXR_TRANS: Attagene TRANS-FACTORIAL HepG2 Assay for human Pregnane X Receptor (PXR) (AID 2283008; active = hit-call score of the fitted dose curve at least 0.9, where 1 is the maximum). The method, boiled down:
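Fluorescence intensity of FAM-labelled, HpaI-digested reporter amplicons, separated by capillary electrophoresis, quantifies induction. HepG2 cells with PXR-Gal4 trans-reporter system were exposed 24 h; DMSO defines baseline.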

Read-out in assay [16]: Intercellular Adhesion Molecule 1 (ICAM1), ICAM1 (gene 3383)
As to the kind of experiment: BSK_3C_ICAM1: BioMAP Diversity Plus: 3C Assay for Intercellular Adhesion Molecule 1 (ICAM1) Biomarker Activity (AID 2283003). The following applies: primary human endothelial cells (HUVEC); actives raise or lower the signal. In short, it runs like this:
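Human vascular endothelial primary cells, 3C conditions, 24 h treatment. ICAM-1 by ELISA.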

The target in assay [17] is Peroxisome proliferator-activated receptor gamma (Homo sapiens) (UniProt P37231). As to the kind of experiment: ATG_PPARg_TRANS: Attagene TRANS-FACTORIAL HepG2 Assay for human Peroxisome Proliferator-activated Receptor-gamma (PPARg) (AID 2283007; active = hit-call score of the fitted dose curve at least 0.9, where 1 is the maximum). The method, boiled down: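 Liver-derived HepG2 cells expressing an exogenous NR-Gal4 chimera alongside GAL4-UAS reporter genes; 24 h exposure. Fluorescence of reporter RT-PCR products, separated by capillary electrophoresis, gives mRNA induction relative to DMSO.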
Sequence of Peroxisome proliferator-activated receptor gamma (Homo sapiens) (P37231 whole entry, looked up, the tested form may be a part): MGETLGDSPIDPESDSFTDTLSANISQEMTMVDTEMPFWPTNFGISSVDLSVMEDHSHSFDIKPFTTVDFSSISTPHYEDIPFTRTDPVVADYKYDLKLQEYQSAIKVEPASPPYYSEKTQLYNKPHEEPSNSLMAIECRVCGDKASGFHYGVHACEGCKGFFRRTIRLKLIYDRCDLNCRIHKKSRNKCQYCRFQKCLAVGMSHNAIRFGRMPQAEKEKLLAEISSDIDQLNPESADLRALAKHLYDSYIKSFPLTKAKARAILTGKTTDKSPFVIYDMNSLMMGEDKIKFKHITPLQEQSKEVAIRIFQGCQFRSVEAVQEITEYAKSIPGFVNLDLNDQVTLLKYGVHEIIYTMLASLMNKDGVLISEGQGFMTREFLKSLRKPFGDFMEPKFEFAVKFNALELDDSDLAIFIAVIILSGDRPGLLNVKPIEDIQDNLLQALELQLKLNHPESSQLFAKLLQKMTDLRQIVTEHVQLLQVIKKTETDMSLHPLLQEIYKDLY

Sequence of human Peroxisome Proliferator-activated Receptor alpha (PPARa), PPARA (gene 5465) (Q07869 whole entry, looked up, the tested form may be a part): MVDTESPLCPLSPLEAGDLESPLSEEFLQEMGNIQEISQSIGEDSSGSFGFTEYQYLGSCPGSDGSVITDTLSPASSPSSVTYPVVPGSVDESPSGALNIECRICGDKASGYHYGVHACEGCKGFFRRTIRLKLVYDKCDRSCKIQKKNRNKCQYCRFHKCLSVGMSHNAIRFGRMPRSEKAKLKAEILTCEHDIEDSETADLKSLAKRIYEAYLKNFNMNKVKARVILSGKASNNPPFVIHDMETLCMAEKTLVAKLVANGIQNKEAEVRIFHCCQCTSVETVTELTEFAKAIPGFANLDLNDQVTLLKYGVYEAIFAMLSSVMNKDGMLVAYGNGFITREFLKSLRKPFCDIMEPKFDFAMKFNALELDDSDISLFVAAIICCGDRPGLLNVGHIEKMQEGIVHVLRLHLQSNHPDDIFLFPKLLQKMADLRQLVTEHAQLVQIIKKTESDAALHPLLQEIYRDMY
Sequence of Nuclear receptor subfamily 1 group I member 2 (Homo sapiens) (O75469 whole entry, looked up, the tested form may be a part): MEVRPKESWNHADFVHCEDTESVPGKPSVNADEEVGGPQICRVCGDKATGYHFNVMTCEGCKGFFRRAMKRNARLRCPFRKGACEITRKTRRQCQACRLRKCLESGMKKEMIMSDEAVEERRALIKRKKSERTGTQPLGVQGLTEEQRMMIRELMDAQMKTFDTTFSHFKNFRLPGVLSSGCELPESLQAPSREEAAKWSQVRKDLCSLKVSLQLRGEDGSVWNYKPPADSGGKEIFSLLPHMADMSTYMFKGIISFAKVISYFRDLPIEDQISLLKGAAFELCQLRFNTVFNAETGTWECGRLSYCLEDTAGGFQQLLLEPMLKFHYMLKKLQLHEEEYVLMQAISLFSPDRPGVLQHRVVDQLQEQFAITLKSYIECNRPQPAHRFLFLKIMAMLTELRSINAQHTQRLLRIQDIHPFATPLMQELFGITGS
Sequence of Nuclear respiratory factor 1 (Homo sapiens) (Q16656 whole entry, looked up): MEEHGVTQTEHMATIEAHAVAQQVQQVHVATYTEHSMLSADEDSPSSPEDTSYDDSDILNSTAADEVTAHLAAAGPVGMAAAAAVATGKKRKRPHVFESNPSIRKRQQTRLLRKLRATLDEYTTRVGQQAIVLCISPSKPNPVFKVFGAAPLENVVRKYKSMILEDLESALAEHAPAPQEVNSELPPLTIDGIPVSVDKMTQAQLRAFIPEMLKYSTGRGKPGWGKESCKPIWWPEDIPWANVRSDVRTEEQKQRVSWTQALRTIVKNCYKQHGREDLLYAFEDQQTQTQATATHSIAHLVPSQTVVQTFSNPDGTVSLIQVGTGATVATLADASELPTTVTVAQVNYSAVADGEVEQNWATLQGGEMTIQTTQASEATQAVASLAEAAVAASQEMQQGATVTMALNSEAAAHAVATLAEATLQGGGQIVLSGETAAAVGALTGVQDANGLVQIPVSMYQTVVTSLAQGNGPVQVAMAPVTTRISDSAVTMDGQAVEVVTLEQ
Sequence of human Peroxisome Proliferator-activated Receptor delta (PPARd), PPARD (gene 5467) (Q03181 whole entry, looked up, the tested form may be a part): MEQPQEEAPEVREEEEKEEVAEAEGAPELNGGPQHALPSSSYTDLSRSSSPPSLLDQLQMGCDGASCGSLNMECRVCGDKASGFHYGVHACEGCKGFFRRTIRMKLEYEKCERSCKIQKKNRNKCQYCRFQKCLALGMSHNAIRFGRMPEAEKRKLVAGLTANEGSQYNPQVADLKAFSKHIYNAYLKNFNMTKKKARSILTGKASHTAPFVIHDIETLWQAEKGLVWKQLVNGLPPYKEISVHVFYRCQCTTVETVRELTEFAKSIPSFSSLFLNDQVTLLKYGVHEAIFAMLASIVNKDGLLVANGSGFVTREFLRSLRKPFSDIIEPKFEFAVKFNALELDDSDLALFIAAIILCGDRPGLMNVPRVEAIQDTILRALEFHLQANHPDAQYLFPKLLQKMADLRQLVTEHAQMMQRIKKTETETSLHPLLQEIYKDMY
Sequence of Cellular tumor antigen p53 (Homo sapiens) (P04637 whole entry, looked up): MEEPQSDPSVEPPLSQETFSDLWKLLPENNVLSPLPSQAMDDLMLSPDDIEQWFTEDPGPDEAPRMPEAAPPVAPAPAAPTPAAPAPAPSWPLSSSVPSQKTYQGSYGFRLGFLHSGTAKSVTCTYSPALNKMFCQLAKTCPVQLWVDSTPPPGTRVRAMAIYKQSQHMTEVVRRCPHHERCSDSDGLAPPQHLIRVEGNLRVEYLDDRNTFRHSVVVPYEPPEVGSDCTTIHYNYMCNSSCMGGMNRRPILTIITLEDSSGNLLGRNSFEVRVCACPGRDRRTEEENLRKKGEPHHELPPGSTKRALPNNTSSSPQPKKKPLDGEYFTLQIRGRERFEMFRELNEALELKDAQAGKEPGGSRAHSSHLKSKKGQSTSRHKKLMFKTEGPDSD
Sequence of Myc proto-oncogene protein (Homo sapiens) (P01106 whole entry, looked up): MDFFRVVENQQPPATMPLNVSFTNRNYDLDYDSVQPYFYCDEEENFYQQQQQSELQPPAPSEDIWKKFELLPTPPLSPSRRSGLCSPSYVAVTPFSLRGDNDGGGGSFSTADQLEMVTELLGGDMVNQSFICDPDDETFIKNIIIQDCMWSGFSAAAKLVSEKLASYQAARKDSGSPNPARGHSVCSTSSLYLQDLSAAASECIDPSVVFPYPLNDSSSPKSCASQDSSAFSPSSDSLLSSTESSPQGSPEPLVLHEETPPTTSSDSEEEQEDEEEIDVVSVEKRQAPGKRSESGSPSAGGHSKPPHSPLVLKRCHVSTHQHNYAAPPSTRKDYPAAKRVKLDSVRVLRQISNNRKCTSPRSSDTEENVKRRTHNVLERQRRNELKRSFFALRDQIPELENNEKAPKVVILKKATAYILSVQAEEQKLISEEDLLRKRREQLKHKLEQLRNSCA

Consider `C=C(C)C(=O)[O][Sn]([CH2]CCC)([CH2]CCC)[CH2]CCC`, for which the molecule was called inactive in assay [1], in [2], in assay [3], in assay [4], in assay [7] and in assay [12]. Further, the outcome in [13] was inactive. The AC50 in assay [5] was 260 nM (active); in assay [6] it was 0.412 µM (active); in assay [8] it was 0.148 µM (active); in assay [9] it was 0.148 µM (active); in [10], 0.148 µM (active); in assay [11], 0.254 µM (active). Moreover, the AC50 was 0.148 µM (active) in [14] and 286 nM (active) in assay [15].

Consider `C=CC(=O)OCCCCCC(C)C`, for which the call in [1], in [2], in [3], in [4], in [5] and in assay [6] was inactive. The result in assay [7], in assay [8], in assay [9], in assay [10], in assay [12] and in assay [13] was inactive. The outcome in assay [16], in assay [14], in [17] and in assay [15] was inactive.

Consider `Cc1ccccc1N`, for which the outcome in assay [1], in assay [2], in assay [3], in [4], in assay [5] and in assay [6] was inactive. Also, the molecule was classed as inactive in [7], in assay [8], in [9], in assay [10], in assay [12] and in assay [13]. The result in [14] was inactive.

For `CC12CC1(C)C(=O)N(c1cc(Cl)cc(Cl)c1)C2=O` (stereo unspecified), the molecule was called inactive in assay [1], in assay [2], in [3], in [4], in assay [5] and in assay [6]. For the same molecule, the result in assay [7], in assay [8], in [9], in assay [10], in assay [12] and in [13] was inactive. The outcome in assay [14], in [17] and in [15] was inactive. The AC50 in assay [15] was 2.03 µM (active) and 4.13 µM (active) and 2.07 µM (active).

For the molecule `C[C@]12CCC(=O)C[C@@H]1CC[C@@H]1[C@@H]2CC[C@]2(C)[C@@H](O)CC[C@@H]12`, the molecule was classed as inactive in assay [1], in [2], in assay [3], in assay [4], in assay [5] and in assay [6]. The call in assay [7], in [8], in assay [10], in [12] and in assay [15] was inactive. Further, the AC50 is 57.9 µM (active) in assay [4]; 61.4 µM (active) and 57.3 µM (active) in [5]; 86.1 µM (active) in assay [6]; 51.4 µM (active) in assay [7]; 18.6 µM (active) in assay [9]; 18.3 µM (active) in [14]. Besides, the AC50 in assay [15] was 11900 nM (active).

Turning to `C(=NC1CCCCC1)=NC1CCCCC1`, the call in assay [1], in assay [2], in assay [3], in [4], in [5] and in assay [7] was inactive. The call in assay [15] was inactive. Besides, the AC50 in [6] was 5.24 µM (active); in [8], 34 µM (active); in assay [9], 9.69 µM (active); in [10] it was 30.3 µM (active); in assay [11], 6.27 µM (active); in assay [14], 28.6 µM (active).
